PubChem BioAssay AID651821 (The Scripps Research Institute Molecular Screening Center, 2012)
In all, about 370,000 compounds went through this assay and about 4,700 (1.3%) were called active. Many of the other results were omitted from the sample, so actives are more common in it than they were. Values without a mark were called inactive.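 How the source made its calls: active means inhibition above the plate cutoff, the mean of all test compounds on that plate plus 3 SD (cut at about 35% in these data); inactive means the rest.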

test: small molecules binding CAG repeat RNA – biochemical, fluorescence, primary screen (AID 651821); conditions: r(CAG) RNA repeat, TO-PRO-1 dye displacement fluorescence; at 3 µM; hits give high values;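 further: 0% = DMSO alone and 100% = 100 µM mitoxantrone as full dye displacement; higher means more dye released from RNA so lower well fluorescence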

Compound	inhibition
C=C(C)C#CC(Cc1ccccc1)NCC1CC1 (stereo not drawn)	0.83%
C=CCN1C(=O)N(Cc2ccccc2)c2ccccc2S1(=O)=O	-0.57%
CC(=O)c1ccc(S(=O)(=O)NCC2CCN(C(=O)C(=O)c3cccs3)CC2)cc1	2.35%
COc1ccc(S(=O)(=O)Nc2cc(C)on2)cc1NC(C)=O	3.85%
C=CCCC(=O)Nc1nc(C)c(-c2csc(Nc3ccc(Cl)cc3)n2)s1	31.7%
CCC(=O)Nc1ccc2c(c1)C(=O)N(C)[C@H]1CC[C@H](CC(=O)NCCOC)O[C@@H]1CO2	-0.44%
COc1ccccc1/C=C/C=N/n1c(-c2ccc(Cl)cc2Cl)n[nH]c1=S	36.1% (active)
CCc1nnc(NC(=O)[C@@H](NC(=O)c2cccc(C)c2)C(C)C)s1	2.27%
CC(=O)Oc1ccc(C)cc1N1C(=O)c2ccc(C(=O)O)cc2C1=O	4.11%
COc1ccc(S(=O)(=O)NC(C)c2ccccc2)cc1C(=O)N1CCCCC1 (stereo not drawn)	-7.44%
NS(=O)(=O)c1ccc(N=Nc2c(O)[nH]c3ccc(Br)cc23)cc1	51.6% (active)
O=C(C(=O)N1CCC(c2ccccc2)CC1)c1ccccc1	1.3%
CCN(CC)C(=O)CSC(Nc1cccc(F)c1)=C(C#N)C#N	56.7% (active)
CCOC(=O)C1=CC[C@@H](c2ccccc2)N(S(=O)(=O)c2ccc(C)cc2)[C@H]1c1ccc(CC)cc1	2.92%
CCCc1ccc(OCC(=O)NNC(=S)NC(=O)c2ccco2)cc1	36.2% (active)
Cc1nc2cc(NC(=O)CSc3nc4c(C)cccc4cc3C#N)ccc2s1	2.03%
C=CCN1[C@@H](Cc2ccccc2)COc2cccc(N3CCSCC3)c2S1(=O)=O	5.53%
Cc1ccc(S(=O)(=O)/N=C2\C=C(NS(=O)(=O)c3ccc(C)cc3)C(=O)c3ccccc32)cc1	59.4% (active)
COC(=O)[C@@]12CCCCC3=C1N(CCC3)C(=O)[C@H]2CC(=O)NCc1cccc2ccccc12	3.84%
CCOC(=O)c1cnc(SCC(=O)Nc2cccc(OC)c2)nc1N	1.08%
Cc1ccc(NC(=O)CCNC(=O)c2ccc([N+](=O)[O-])cc2)cc1S(=O)(=O)N1CCOCC1	1.24%

Compound	inhibition
Cc1noc(NS(=O)(=O)c2ccc(NC(=O)c3oc4ccc(F)cc4c3C)cc2)c1C	75.7% (active)
Cc1ccc(N=C2NC(=O)/C(=C/C=C/c3ccco3)S2)cc1C	58% (active)
COCCNC(=O)Nc1ccc2nc(-c3ccco3)c(-c3ccco3)nc2c1	69.7% (active)
Cc1cc2c(nc1C)CCCN2C	-0.74%
CN1CCCCC(NC(=O)C(C)(C)C)C1=O (stereo not drawn)	2.33%
O=C(N/N=C/c1c(Cl)[nH]c2ccccc12)c1sc2ccccc2c1Cl	35.6% (active)
CC(C)=CCCC1(C)C=Cc2c(ccc3c2[nH]c2cc(O)c(C)cc23)O1 (stereo not drawn)	50.7% (active)
CC(=O)Nc1ccc(S(=O)(=O)Nc2nc(-c3ccc(C(C)(C)C)cc3)cs2)cc1	66.5% (active)
Nc1[nH]c(/C=C2/CCCCC2n2[nH]c(=O)n(-c3ccccc3)c2=O)c(Cc2ccccc2)[n+]1Cc1ccccc1 (stereo not drawn)	8.51%
COC(=O)c1cccc(N(C(=O)c2ccco2)C(C(=O)NC2CCCC2)c2ccco2)c1 (stereo not drawn)	-6.24%
COc1ccc2c(c1)N(C)/C(=C1/SC(=S)N(NC(C)=O)C1=O)S2	5.15%
Cc1cc(C(=O)NNC(=O)c2cccc(S(=O)(=O)N3CCOCC3)c2)c2ccccc2n1	0.6%
COc1ccc(NS(=O)(=O)c2cc(C(=O)Nc3ccccc3C(=O)O)ccc2C)cc1	74.6% (active)
CCOc1ccc(NC(=O)C(C)N2C(=O)c3ccccc3C2=O)cc1 (stereo not drawn)	-4.17%
O=C(N/N=C/c1cc(Cl)cc([N+](=O)[O-])c1O)C(O)(c1ccccc1)c1ccccc1	75.8% (active)
COC(=O)C1=C(C)N(Cc2ccc(C(F)(F)F)cc2)C(=NCc2ccc(C(F)(F)F)cc2)NC1c1cccc(Cl)c1 (stereo not drawn)	2.08%
COc1cc(C(=O)NCC(c2ccco2)N2CCCC2)ccc1OCc1ccccc1 (stereo not drawn)	3.03%
CC(=O)C1(C(=O)Nc2nccs2)CC(c2ccccc2C(F)(F)F)=NO1 (stereo not drawn)	2.46%
Cc1ccc(NC(=O)c2cc(C)nn2-c2ccccc2)c(C)c1	2.01%
Cc1nnc(SC(C(=O)c2ccccc2)c2ccccc2)[nH]c1=O (stereo not drawn)	4.12%
CC(=O)Nc1cnc(-c2ccc(O)cc2C)cn1	1.38%

Compound	inhibition
CCOC(=O)C1CSCCS(=O)(=O)N1Cc1ccc(Cl)cc1 (stereo not drawn)	1.28%
Cc1cc(C)c2oc(C(=O)Nc3ccc(S(=O)(=O)Nc4nccc(C)n4)cc3)cc(=O)c2c1	1.83%
CC(=O)N1C[C@@H](CO)[C@@H](N(C)C(=O)C(C)(C)C)C[C@H]1c1ccccc1Br	-1.82%
CCCCC(NC(=O)c1cccc(Br)c1)C(=O)O (stereo not drawn)	0.46%
COC(=O)[C@]12C[C@H](CC(=O)NCCc3ccccc3OC)C(=O)N(Cc3ccccc3)C1=C[C@H](C(C)C)O[C@@H]2C1CC1	0.77%
Nc1ccn([C@@H]2O[C@H](C(=O)N[C@H]3CCCCNC3=O)[C@@H](O)[C@H]2O)c(=O)n1	-0.39%
Cc1[nH]c2ccc(S(N)(=O)=O)cc2c1C	2.18%
O=C(NCC1COc2ccccc2O1)c1ccc(NC(=O)c2cc(F)ccc2F)cc1 (stereo not drawn)	4.71%
COC(=O)c1cc(S(=O)(=O)N2CCN(c3ccccc3C)CC2)cn1C	1.46%
COc1ccc(S(=O)(=O)NC(=O)C2(C)CCN2C(=O)c2ccccc2CCc2ccccc2)cc1 (stereo not drawn)	43.4% (active)
CCOc1ccccc1-n1c(SCC(=O)N2CCCC2)nnc1-c1ccoc1C	-6.11%
COC(=O)c1cccc(Cn2ccc3ccc(-c4ccc5ccn(C(=O)c6ccccc6C)c5c4)cc32)c1	10.1%
Nc1nc2c(ncn2[C@@H]2O[C@H](C(=O)N[C@H](Cc3ccccc3)C(=O)NCC3CCCCC3)[C@@H](O)[C@H]2O)c(=O)[nH]1	6.66%
C[C@@H]1COc2cccc(N3CCCC3)c2S(=O)(=O)N1C	1%
Cc1c(Cl)c([N+](=O)[O-])nn1Cc1ccc(C(=O)N/N=C\c2cc(Cl)ccc2O)o1	7.06%
O=C(CCCN1C(=O)/C(=C\c2ccco2)SC1=S)Nc1cccc2ccccc12	40.1% (active)
O=C(CCl)NC1CCCCN(Cc2cccc(C(F)(F)F)c2)C1=O (stereo not drawn)	1.48%
Cc1ccc(C)c(CN2CCC(CNC(=O)C3CCCN(c4ncnc5c4nc4n5CCCCC4)C3)CC2)c1 (stereo not drawn)	-1.34%
Cc1ccc(NC(=O)CSc2nn3c(=O)c(C)nnc3s2)cc1Cl	2.36%
CSc1nsc(NC(=O)Nc2ccccc2)n1	38.9% (active)
COc1ccc(OC)c(-n2cc3c(=O)n(C)c(=O)n(C)c3c2)c1	2.65%

Compound	inhibition
Cn1c(SCC(=O)Nc2nccs2)nnc1-c1cccnc1	3.4%
Cn1c2c(c(=O)n(C)c1=O)CN(Cc1ccco1)CN2	-0.1%
O=C1C=C(c2ccc(Cl)cc2)C(=O)N1Nc1ccccc1	8.98%
Cc1ccc(CSc2nnc(SCC(=O)NN=Cc3cc(Br)ccc3F)s2)cc1	5.78%
COC(=O)N1Cc2ccnnc2CC1c1ccccc1Br (stereo not drawn)	3.21%
O=C(Nc1ccc(S(=O)(=O)Nc2ncccn2)cc1)c1cncc(Br)c1	-0.76%
CC1(NC(=O)CCS(=O)(=O)c2ccc(Cl)cc2)CCS(=O)(=O)C1 (stereo not drawn)	2.03%
CCc1c(C)sc(NC(=O)c2cccs2)c1C(N)=O	5.17%
O=C(Nc1cccc(F)c1)c1coc(=O)c(Br)c1	1.62%
COc1ccc(S(=O)(=O)Nc2ccc3c(c2)C(=O)N([C@H](C)CO)C[C@H](C)[C@@H](CN(C)C)OCCCC[C@H](C)O3)cc1	8.48%
C=CCSc1nnc(N2C(=O)C(O)=C(C(=O)c3ccco3)C2c2ccc(F)cc2)s1 (stereo not drawn)	18.7%
COc1ccnc(NC(=S)N2CCN(c3ncc(C(F)(F)F)cc3Cl)CC2)c1	2.94%
Cc1cc(C(=O)N/N=C/c2ccc(O)c([N+](=O)[O-])c2)c(C)n1-c1ccc(F)cc1	40.9% (active)
O=C(CSc1nnc(COc2ccccc2)n1Cc1ccco1)c1ccc2ccccc2c1	10.1%
CCCCNC(=O)C[C@@H]1C(=O)N(CCc2ccc(Cl)cc2)C2=CCCC[C@]21C(=O)OCC	0.46%
Cc1noc(C)c1S(=O)(=O)NCCc1ccc(S(N)(=O)=O)cc1	2.53%
Cc1ccc(CNC(=O)Nc2nnc([C@H]3C[C@H](O)[C@@H](CO)O3)s2)cc1	6.41%
NC(c1csc(NC(=O)Nc2ccccc2Oc2ccccc2)n1)c1ccccc1Cl (stereo not drawn)	14%
COc1ccc(-c2cc(-c3nnc(SCC(=O)Nc4cccc5ccccc45)n3N)[nH]n2)cc1	10.7%
CC(C)CSc1nnc(-c2cccnc2)n1Cc1ccccc1	-1.04%
